This is one part of a sample in which hits are shown more often than they occur.
HBB splice mod = modulators of hemoglobin beta chain splicing; HBB splicing reporter cell assay, activation; EGFP reporter with mutant IVS2-654 intron; response scale: normalised to 500 nM splice-correcting PNA; Potency, µM (top dose mostly 46.1 µM), inactives show at the highest dose activation, usual class: activators; AID 925; actives 0.06% (n = 65,000); also: potency is read from the fitted curve at half-maximal effect; 0% is about no effect
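Compounds were applied for 2 days to HeLa EGFP-654 cells, 500/well in Optimem with 2% FCS. The reporter's EGFP is disrupted by mis-splicing of beta-globin intron IVS2-654. Readout: summed well GFP fluorescence from 488 nm laser scanning; reference was 500 nM antisense […] 654 PNA.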
ERK AVP inh = vasopressin-driven ERK pathway inhibition; HEK293-V1b, vasopressin-stimulated pERK AlphaScreen; Potency, µM (top dose mostly 57.5 µM), without a hit: at the highest dose activity, negative = inhibition, hits mostly inhibitors; actives 0.99% (n = 72,000); AID 995; also: potency is read from the fitted curve at half-maximal effect; % is scaled to controls: 0 for no effect and ±100 for the full control effect; nearly all actives have a fitted effect of over 55% in size
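Overnight-seeded V1b-HEK293 cells in 1% FBS got compound, then vasopressin (25 nM final, 5 min, 37C), then lysis buffer. AlphaScreen detection of phospho-ERK; activity normalized to basal and full-stimulation controls.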
IkB signaling = suppresses IkB signaling in ABC-DLBCL reporter cells | actives 0.04% (n = 110,000) | Potency, µM (top dose mostly 57.1 µM), for inactives: at the top dose IkBa stabilization activation | ABC-DLBCL IkBa-CBG/CBR dual luciferase ratio, 4 h; response scale: scaled: untreated 0%, proteasome inhibitor 100% | AID 445; active = well fitted curve in the direction sought with a large enough effect in the signal ratio, not every such curve was filed as active; inconclusive = small, poorly fitted or top-dose-only effect, or a change in a side signal; the % refers to the signal ratio;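 also: potency is read from the fitted curve at half-maximal effect; the direction sought is a rising ratio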
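In this assay, an IκBα–CBG68 fusion accumulates when IKK-driven degradation is blocked; native CBR normalizes for cell number. OCI-Ly3 cells were treated 4 h with compound and doxycycline, then green and red light read after Chroma-Glo addition.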
CRE Fsk mod = CRE-bla signaling modulation under forskolin stimulation | AID 662 | Potency, µM (top dose mostly 38.2 µM), for the others: top-dose activity change, negative = inhibition, hits mostly activators | actives 2.5% (n = 71,000) | CHO CRE-bla reporter (cAMP response element driving beta-lactamase), forskolin EC10, beta-lactamase ratio; active = well fitted activation curve with a large enough effect in the signal ratio, with a control signal flat, not every such curve was filed as active; inconclusive = small, poorly fitted or top-dose-only effect, or effect the other way, or a change in a side signal; the % refers to the signal ratio; also: potency is read from the fitted curve at half-maximal effect; % of control where 0% means no effect
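Modulation of forskolin signalling: compounds in titration series added with EC10 NKH 477 to CHO cells carrying a CRE-driven beta-lactamase reporter, 3 h, 37C. CCF4 FRET ratio (460/530 nm, ex 405 nm) gives %activity and AC50.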
Epigenetic mod = epigenetic GFP locus derepression in mouse cells; Potency, µM (series often up to 46.1 µM), for inactives: at the top dose GFP derepression (activation); AID 597; mouse C127i GFP locus derepression, cytometry, 30 h; actives 0.09% (n = 68,000); also: % of control where 0% means no effect
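Locus derepression in mouse mammary C127i cells whose integrated CMV-GFP reporter is normally silent; GFP expression after 30 h compound treatment was quantified by counting fluorescent cells.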
Active calls of the source: *; ? = inconclusive; . = no result shown; [ ] = dose if it differs, or a comment. Unless noted, calls follow the shape of the dose curve; as a rule, active = well fitted curve in the direction sought with a large enough effect; inconclusive = small, poorly fitted or top-dose-only effect, or another doubt; inactive = no such curve, though single readings can be large; an effect the other way counts as inactive or inconclusive.

SMILES	HBB splice mod	ERK AVP inh	IkB signaling	CRE Fsk mod	Epigenetic mod
CCCCC#CC1C=CC(Oc2ccc(C(=O)OC)cc2)C(COC(=O)OCC)O1 (configuration not stated)	1.8%[9.22 µM]	25.9%[11.5 µM]	.	.	.
CCCCn1c(NC(C)CC)nc2c1c(=O)[nH]c(=O)n2C (configuration not stated)	-3.7%[57.5 µM]	-24.3%	-3.2%	10µM*	0.0%
CN(C)c1ncc2ncc(=O)n(C3CC3)c2n1	0.5%	-20.2%	-0.7%[11.4 µM]	?	2.3%[9.22 µM]
Nc1ccc2c(c1)N1CCN=C1S2	.	.	.	.	-2.4%[20.6 µM]
CCOc1ccc(CCNc2cc(C)nc3ncnn23)cc1OCC	-1.3%	25.1µM*	2.2%	?	-5.0%
COc1ccc(Cl)cc1NCc1nnc2n1CCCCC2	.	.	1.2%	.	.
O=S(=O)(NCc1cn2ccsc2n1)c1ccc2c(c1)OCCO2	-0.3%	10.4%	0.2%	2.0%	2.2%
CCNc1ncc2nc(-c3ccc(Cl)cc3)c(=O)n(CCC#N)c2n1	0.5%	-3.9%	0.3%[11.4 µM]	2µM*	3.1%[9.22 µM]
CN(Cc1ccccc1)c1nc2c(c(=O)[nH]c(=O)n2C)n1CCCSc1ncccn1	2.8%[57.5 µM]	?	-2.3%	?	0.0%
CN1CCN(S(=O)(=O)c2ccc(SCCOc3ccccc3)nc2)CC1	-0.2%[57.5 µM]	25.1µM*	?	-7.1%	1.9%
COc1ccc2[nH]c3nc(SCc4nnc(-c5ccccc5)o4)nnc3c2c1	-3.9%	-13.4%	0.5%	3.98µM*	1.2%
CCn1c2ccccc2c2nnc(SCC(=O)Nc3ccccc3OC)nc21	.	.	0.7%	.	.
CC(=O)CC1OC(=O)C(Br)=C1NCc1ccccc1 (configuration not stated)	5.7%	4.5%	?	?	12.6µM*
COc1ccccc1NC(=O)CSc1nc(N)cc(N)n1	-0.3%	0.0%	?	-1.9%	2.0%
COc1ccc(C)cc1NC(=O)CSc1nnc(-c2ccccn2)n1Cc1ccco1	-1.1%	-18.7%	?	1.58µM*	2.9%
O=C(Nc1cccc(C(=O)N2CCN(c3cccc(Cl)c3)CC2)c1)c1nsc2ccccc12	.	.	1.2%	.	.
C=CCn1c(SCc2ccc(Cl)cc2)nc2c1c(=O)[nH]c(=O)n2C	.	-0.1%	-0.2%	10µM*	-1.9%
CC(=O)O[C@@H]1CC[C@]2(C)[C@H]3CC[C@]4(C)[C@H](C[C@H]5CCCC[C@@]54C(C)=O)[C@@H]3CC(=O)[C@@]2(O)C1	.	.	0.7%[11.4 µM]	9.0%	-4.7%[9.22 µM]
COc1ccc(C)cc1NC(=O)CSc1nnc(COc2ccccc2)n1Cc1ccco1	4.1%[57.5 µM]	-29.6%	?	-25.1%	0.0%
COc1ccc(-c2csc(Cc3nnc4n3CCCCC4)n2)cc1OC	0.7%	-20.9%	0.0%	12.6µM*	1.1%
Cc1cccc(OCc2nnc(SCC(=O)N(C(C)C)C(C)C)n2Cc2ccco2)c1C	-0.5%[57.5 µM]	-7.5%	?	12.6µM*	2.3%
CCNc1ncc2nc(-c3cccc(C#N)c3)c(=O)n(Cc3cccc(OC)c3)c2n1	4.0%	-10.4%	1.1%[11.4 µM]	0.316µM*	-2.7%[9.22 µM]
CCOc1ccc(N(C)S(=O)(=O)c2ccc3c(c2)CCCN3C(C)=O)cc1	.	.	2.6%	.	.
CC(=O)N1CCCc2cc(S(=O)(=O)N3CCC(N(C)C(C)C)CC3)ccc21	.	.	3.1%	.	.
Nc1cccc(-c2cn3ccsc3n2)c1	.	.	2.8%	.	.
SMILES	HBB splice mod	ERK AVP inh	IkB signaling	CRE Fsk mod	Epigenetic mod
COc1ccccc1NC(=O)c1cn(C)c(=O)c2cc(OC)c(OC)cc12	8.5%	2.2%	-0.7%	?	0.0%
COc1ccccc1NC(=O)C1CCN(C(=O)c2sc3nc[nH]c(=O)c3c2C)CC1	.	.	-2.4%	.	.
COCCCNC(=O)CCCn1c(=O)c2cccn2c2cccnc21	.	.	-1.8%	.	.
C/C=C/Cn1c(SCc2ccc(C)cc2)nc2c1c(=O)[nH]c(=O)n2C	.	13.3%	0.2%	12.6µM*	1.2%
COc1ccccc1NC(=O)CSc1nnc(-c2ccccn2)n1Cc1ccco1	-1.7%	-21.9%	-4.0%	10µM*	0.0%
CCCn1c(=NC(C)=O)c(C#N)cc2c(=O)n3cccc(C)c3nc21	-0.8%[0.369 µM]	-6.8%	-1.5%	2.51µM*	1.6%
COc1cc2c(C(=O)NCCCN3CCN(c4cccc(Cl)c4)CC3)cn(C)c(=O)c2cc1OC	-0.2%	7.8%	1.6%	3.98µM*	7.8%
COCCn1c(=O)c(-c2ccc(OC)cc2)nc2cnc(Nc3ccccc3)nc21	3.4%	-8.7%	-1.5%[11.4 µM]	0.316µM*	-2.1%[9.22 µM]
CCOC(=O)c1[nH]c(COC(=O)c2ccccc2NC(=O)c2ccco2)c(C(=O)OCC)c1C	-0.1%[57.5 µM]	?	4.3%	?	-1.9%
CCOc1ccc(NC(=O)CC2C(=O)N(c3ccc(C)cc3)C(=O)N2Cc2ccc(OC)cc2)cc1 (configuration not stated)	.	.	2.2%	.	.
CCC(=O)N1CCc2cc(S(=O)(=O)NC(C(=O)NCCc3cccc(C)c3)C(C)C)ccc21 (configuration not stated)	.	.	-2.0%	.	.
CCc1ccccc1NC(=O)CSc1nc2n[nH]c(C)c2c(=N)n1-c1ccc(OC)cc1	-1.9%	-22.4%	?	2.51µM*	1.2%
COc1ccc(N2C(=O)C(Cl)=C(N(CCO)Cc3ccccc3)C2=O)cc1	.	12.6µM*	2.3%	-11.6%	-2.8%
CCOC(=O)c1cc2c(=O)n3ccccc3nc2n(CCCOC)c1=NC(=O)C(C)(C)C	-1.1%	0.3%	-1.6%	?	-2.8%
C=CCSc1nc2c(c(=O)[nH]c(=O)n2C)n1Cc1ccc(C)cc1	-1.2%	.	-1.8%	2.51µM*	.
CCN1CCC[C@@H](OC(=O)C(c2ccccc2)c2ccccc2)C1	0.0%[20.6 µM]	8.6%[25.7 µM]	0.1%[25.6 µM]	-0.6%[17.1 µM]	1.7%[20.6 µM]
COc1cccc(-n2c(=O)c3sc4ccccc4c3n(CC(=O)NC3CCCCC3)c2=O)c1	.	.	13.1%	.	.
CN(C)c1ncc2nc(-c3ccccc3)c(=O)n(-c3ccccc3)c2n1	3.3%	-15.8%	-4.0%[11.4 µM]	?	2.3%[9.22 µM]
CCOC(=O)C1=C(C)NC(C)=C(C(=O)OC)[C@H]1c1cccc(Cl)c1Cl	-0.8%	-17.3%	11.4%	?	1.1%
Cc1c(C(=O)OCC2CCCO2)[nH]c2c1C(=O)CC(c1ccco1)C2 (configuration not stated)	-0.8%	-5.2%	-1.6%	?	0.0%
COc1cc(NC(=O)c2cc3c(=O)n(C)c4ccccc4c3n2C)cc(OC)c1OC	0.6%	-12.1%	2.9%	16.9%	.
CCCCOC(=O)C1=C(C)Nc2ncnn2C1c1cc(OC)c(OC)cc1OC (configuration not stated)	4.6%	-9.6%	-1.9%	15.8µM*	0.2%
CC(C)c1ccc(Cn2ccc3c4c(N)nc(NC5CC5)nc4ccc32)cc1	.	-12.4%	-0.1%	12.6µM*	0.0%
Cc1c(C(=O)OC2CCCC2)[nH]c2c1C(=O)CC(c1ccco1)C2 (configuration not stated)	-0.8%	25.1µM*	?	0.501µM*	-1.5%
CCn1c2ccccc2c2nnc(SCC(=O)c3ccccc3)nc21	3.6%	20µM*	-7.7%	3.16µM*	2.5%

Assay outcomes: PubChem, National Center for Advancing Translational Sciences (NCATS)
